We go through eight compounds from PubChem BioAssay AID2061319 (National Center for Advancing Translational Sciences (NCATS), 2025).

Records with an inconclusive call do not appear. Values without a mark were called inactive. Active and inactive are the calls of the source. Calls follow the shape of the dose curve; as a rule, active = well fitted inhibition curve with a large enough effect; inconclusive = small, poorly fitted or top-dose-only effect; inactive = flat fitted curve, though single readings scatter. Square brackets hold non-standard residues; d marks the D form. Peptide text beside a SMILES is read from it. * marks the point of attachment. Dolaproine = CO[C@@H]([C@@H]1CCCN1)[C@@H](C)C(=O)O; Dil = CC[C@H](C)[C@H](NC)[C@@H](CC(=O)O)OC; X1 = C[C@@H](N*)[C@@H](O)c1ccccc1; NMeV = CN[C@H](C(=O)O)C(C)C

This assay is described as follows: Identification of antibody-drug conjugate (ADC) payloads which are substrates of ATP-binding cassette drug efflux transporters: ABCG2-H460-MX20 cell line with Ko143. Conditions: H460-MX20 (ABCG2) + Ko143, CellTiter-Glo viability, 48 h; series mostly up to 28.7 µM; activity change, negative = cytotoxicity: at the top concentration. From the text: Antibody-drug conjugates (ADCs) feature an antibody recognizing a specific protein joined to a potent toxic payload. Numerous antibody-drug conjugates have received FDA approval; however, clinical resistance arises. Resistance mechanisms include decreased expression or mutation of the antibody target, impaired payload release, or increased expression of ATP-binding cassette (ABC) efflux transporters associated with multidrug resistance. We therefore sought to characterize the interaction of ABC multidrug transporters with ADC payloads. We performed a high-throughput screen with 27 common ADC payloads using cells lines expressing ABC transporters P-glycoprotein (P-gp, encoded by ABCB1) or ABCG2 (encoded by ABCG2). Confirmatory assays were also performed using cells transfected to express P-gp, ABCG2, or MRP1 (encoded by ABCC1). Several commonly used ADC payloads were substrates of P-gp, including calicheamicin gamma1, monomethyl auristatin E, DM1, and DM4. All the pyrrolobenzodiazepines tested - SJG136, SGD-1882, SG2057, and SG3199 - were substrates of P-gp, ABCG2, and MRP1. […] These findings highlight the risk of transporter-mediated resistance with certain ADC payloads and underscore the importance of selecting payloads that evade ABC transporter recognition in future ADC development.
HEK-293 cells were transfected with empty vector (pcDNA) or vector containing the human ABCB1 (MDR-19), ABCG2 (R-5), or ABCC1 gene (MRP1) and were maintained in EMEM with 2 mg/mL G418 added to maintain transporter expression. The HeLa derivative KB-3-1 and the P-gp overexpressing KB-8-5-11 subline were maintained in DMEM; KB-8-5-11 additionally received 100 ng/mL colchicine. H460 parental cells were obtained from the Division of Cancer Treatment and Diagnosis Tumor Repository, National Cancer Institute at Frederick, MD and were cultured in RPMI. The ABCG2 expressing subline H460 MX20 was generated by selecting H460 cells in 20 nM mitoxantrone. Media in all cases was supplemented with 10% FBS and 1% penicillin-streptomycin. We explored 27 common ADC payloads, in two orthogonal, paired cell line sets-a drug selected and transfected set for each transporter--to identify substrates of the ABC transporters P-gp and ABCG2. Compounds were sourced from Levena Biopharma (San Diego, CA), Selleck Chem (Houston, TX), ChemieTek (Indianapolis, IN), or Microsource Discovery Systems (Gaylordsville, CT). Screening was performed as previously described. Briefly, cells were plated at a density of 500 cells/well in 1536 well plates with compounds added using a 1536-head pin tool (Kalypsys, San Diego CA). Cells were incubated with cytotoxic drugs and processed with CellTiter Glo reagent (Promega, Madison, WI) to determine viability after 48 hours. P-gp substrates were identified by comparing compound activity between paired sets of low-expressing (sensitive) and over-expressing (resistant) cell lines.
On the technique in general: ATP-based viability assays read luminescence as a measure of living cells.
As for `CC[C@H](C)[C@H](NC(=O)[C@H]1CCCCN1C)C(=O)N(C)[C@H](C[C@@H](OC(C)=O)c1nc(C(=O)O)cs1)C(C)C`, the “activity change, negative = cytotoxicity” value was -27.7%.

Turning to `CC[C@H](C)[C@@H]([C@@H](CC(=O)N1CCC[C@H]1[C@H](OC)[C@@H](C)C(=O)N[C@H](C)[C@@H](O)c1ccccc1)OC)N(C)C(=O)[C@@H](NC(=O)[C@H](C(C)C)N(C)C)C(C)C`, the Potency is 6710 nM (active).

`COc1cccc2c1C(=O)c1c(O)c3c(c(O)c1C2=O)C[C@@](O)(C(=O)CO)CC3OC1CC(N2CCOC(OC)C2)C(O)C(C)O1` (stereo partly drawn): the Potency is 9.5 nM (active).

As for `CC[C@@]1(O)C(=O)OCc2c1cc1n(c2=O)Cc2cc3ccccc3nc2-1`, the Potency was 238 nM (active).

`CC[C@H](C)[C@@H]([C@@H](CC(=O)N1CCC[C@H]1[C@H](OC)[C@@H](C)C(=O)N[C@H](C)[C@@H](O)c1ccccc1)OC)N(C)C(=O)[C@@H](NC(=O)[C@@H](NC)C(C)C)C(C)C` (H-[NMeV]V[Dil][Dolaproine]-X1): the “activity change, negative = cytotoxicity” value is -30.4%.

Consider `CC[C@H](C)[C@@H]1NC(=O)CNC(=O)[C@H]2Cc3c([nH]c4cc(O)ccc34)S(=O)C[C@H](NC(=O)CNC1=O)C(=O)N[C@@H](CC(N)=O)C(=O)N1C[C@H](O)C[C@H]1C(=O)N[C@@H]([C@@H](C)[C@@H](O)CO)C(=O)N2` (stereo partly drawn), for which the Potency was 533 nM (active).

For `CC[C@H](C)[C@H](NC(=O)[C@H]1CCCCN1C)C(=O)N(C)[C@H](C[C@@H](OC(C)=O)c1nc(C(=O)N[C@@H](Cc2ccccc2)C[C@H](C)C(=O)O)cs1)C(C)C`, the “activity change, negative = cytotoxicity” value is -26%.

Turning to `COc1cc2cc(C(=O)N3C[C@@H](CCl)c4c3cc(O)c3ccccc43)[nH]c2c(OC)c1OC`, the Potency is 1.9 nM (active).
